Results on 8 compounds are retold here after PubChem BioAssay (Tox21).

Structures are written as SMILES. Values without a mark were called inactive. Inconclusive results are not listed. Activity calls are given as the source filed them. Unless noted, calls follow the shape of the dose curve; as a rule, active = well fitted curve in the direction sought with a large enough effect in the repeat runs; inconclusive = weak or mixed curves; inactive = no such curve, though single readings can be large; an effect the other way counts as inactive or inconclusive.

Assay [1] is described as follows: qHTS assay to identify small molecule antagonists of the sonic hedgehog signaling (Shh) pathway (AID 1259369; calls by dose curve; also: nearly all actives have a fitted effect of over 45% in size; also: potency is read from the fitted curve at half-maximal effect). The essentials:
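NIH/3T3-derived Gli1-Luc reporter cells plated 4 h, dosed with compound, then stimulated with conditioned medium for 24 h at 37 C. Firefly luciferase luminescence read after 30 min with detection reagent at room temperature.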
On the technique in general: qHTS replaces the single test concentration by a dilution series.

Assay [2] concerns the target Estrogen receptor beta (Homo sapiens) (UniProt Q92731). The assay can be described thus: qHTS assay to identify small molecule agonists of the estrogen receptor beta (ER-beta) signaling pathway (AID 1259377; active = well fitted activation curve with a large enough effect in the signal ratio in the repeat runs, not every such curve was filed as active; the % refers to the signal ratio). The essentials:
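Read-out: beta-lactamase FRET fluorescence. Cell line: ER-beta-UAS-bla HEK293T in 2% charcoal-stripped FBS. Exposure: 16 hr at 37C. Substrate step: 2 h at room temperature.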

Assay [3] in a line: qHTS assay to identify small molecule agonists of the androgen receptor (AR) signaling pathway in the presence of an antagonist - cell viability counter screen (AID 1259379).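 Also: MDA-kb2 human breast cancer cells carrying an MMTV luciferase reporter; series mostly up to about 92 µM; nearly all actives have a fitted effect of over 25% in size.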 The essentials: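 MDA-kb2 cells (MMTV-luciferase, AR/GR), 3,000/well, 5 h attachment, then 3.0 µM nilutamide (final) and compounds at 15 concentrations. Viability by CellTiter-Fluor fluorescence after 16 h at 37 °C, 0% CO2, in the reporter wells.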

A short description of assay [4]: qHTS assay to identify small molecule agonists of the estrogen receptor beta (ER-beta) signaling pathway - cell viability counter screen (AID 1259380). Also: nearly all actives have a fitted effect of over 30% in size. Also: potency is read from the fitted curve at half-maximal effect. In short, it runs like this: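 ER-beta-UAS-bla HEK293T cells in medium with 2% charcoal-stripped FBS, pre-incubated 6 hr, then treated 16 hr at 37C. Cytotoxicity read in the same wells by CellTiter-Glo luminescence after 30 min at room temperature.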

Assay [5] in a line: qHTS assay to identify small molecule antagonists of the estrogen receptor beta (ER-beta) signaling pathway - cell viability counter screen (AID 1259382). Also: nearly all actives have a fitted effect of over 55% in size. Also: potency is read from the fitted curve at half-maximal effect. As to activity change, negative = cytotoxicity: series mostly up to about 92 µM. In short, it runs like this: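 ER-beta-UAS-bla HEK293T cells in 2% charcoal-stripped FBS medium, treated with compound plus 1 nM 17-beta-estradiol for 16 h at 37C. Viability read by CellTiter-Glo luminescence after 30 min at room temperature in the same wells.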

Assay [6] in a line: qHTS assay to identify small molecule agonists or antagonists of the thyroid stimulating hormone receptor (TSHR) signaling pathway - wild type cell line counter screen (AID 1259384; calls by dose curve). In short, it runs like this: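 Wild-type Hek293 cells, 800/well, 18 h at 37C, then compound with Ro20-1724 for 30 min RT. cAMP by HTRF (cAMP-d2/anti-cAMP cryptate), 1 h RT, fluorescence read. 15 concentrations, triplicates.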

A short description of assay [7]: qHTS assay to identify small molecule agonists of the estrogen receptor alpha (ER-alpha) signaling pathway in the presence of an antagonist - cell viability counter screen (AID 1259386).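 Also: series mostly up to about 92 µM; cells exposed to compounds for 22 h at 37 °C before the viability read; nearly all actives have a fitted effect of over 30% in size.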 In short, it runs like this: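 Cell viability in VM7Luc4E2 cells (endogenous full-length ER-alpha) measured by CellTiter-Fluor fluorescence in the same wells as the luciferase screen. Cells pre-cultured 5 days in charcoal-stripped serum, then treated 22 h with compounds at 15 concentrations plus 10.0nM ICI-182,780.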

Assay [8] concerns the target Progesterone receptor (Homo sapiens) (UniProt P06401). The assay can be described thus: qHTS assay to identify small molecule agonists of the progesterone receptor (PR) signaling pathway (AID 1346784; calls by dose curve; also: nearly all actives have a fitted effect of over 30% in size). In short, it runs like this:
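Compounds were tested for PR agonism in HEK 293T cells bearing a beta-lactamase gene under UAS control. Treatment lasted 16 hr at 37C; signal came from fluorescence of a FRET substrate.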

Assay [9] in a line: qHTS assay to identify small molecule antagonists of the progesterone receptor (PR) signaling pathway - cell viability counter screen (AID 1346798). Also: series mostly up to about 92 µM; nearly all actives have a fitted effect of over 50% in size. In short, it runs like this:
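Following a 4 hr attachment, PR-UAS-bla HEK293T cells in charcoal-stripped FBS medium were exposed to compounds with R5020 for 16 hr; CellTiter-Glo was added and luminescence read after 30 min at room temperature.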

Assay [10] is described as follows: qHTS assay to identify small molecule antagonists of the TGF-beta/Smad signaling pathway - cell viability counter screen (AID 1346824). Also: nearly all actives have a fitted effect of over 50% in size. The essentials: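 SBE-bla HEK 293T cells, incubated overnight, then compound plus 0.25 ng/mL TGF-beta1 (stock added) for 5 hr at 37 C. Viability was read in the same wells by CellTiter-Glo luminescence after 30 min at room temperature.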

Assay [11] in a line: qHTS assay to identify small molecule agonists of the TGF-beta/Smad signaling pathway - cell viability counter screen (AID 1346829). Also: top concentration of the series differs between compounds; nearly all actives have a fitted effect of over 45% in size. In short, it runs like this:
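Luminescence from CellTiter-Glo, read after a 30 min room-temperature incubation, gives cell viability of SBE-bla HEK 293T cells treated 5 hr with compounds at 37 C.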

Assay [12] is described as follows: qHTS assay to identify small molecule agonists of the TGF-beta/Smad signaling pathway (AID 1346859; active = well fitted activation curve with a large enough effect in the signal ratio in the repeat runs, not every such curve was filed as active; the % refers to the signal ratio; also: series mostly up to about 77 µM). In short, it runs like this: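 Each well held 4,000 SBE-bla HEK 293T cells incubated overnight before compound addition; 5 hr later the cleavable FRET substrate went on for 2 hr at room temperature, and fluorescence was read at two emissions.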
In assay [13] the target is Thyrotropin-releasing hormone receptor (Homo sapiens) (UniProt P34981). As to the kind of experiment: qHTS assay to identify small molecule antagonists of the thyrotropin-releasing hormone receptor (TRHR) signaling pathway (AID 1346877; active = well fitted inhibition curve with a large enough effect in the repeat runs, not every such curve was filed as active; also: series mostly up to about 51 µM). The essentials:
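TRHR-expressing HEK293 cells loaded with calcium dye for 2 h at 37 C; compounds pre-incubated 5 min at room temperature before TRH challenge at 1 nM final. Intracellular calcium fluorescence read kinetically for 3 min; 15 concentrations in triplicate.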

Assay [14] has the same target. As to the kind of experiment: qHTS assay to identify small molecule agonists of the thyrotropin-releasing hormone receptor (TRHR) signaling pathway (AID 1346891; calls by dose curve; also: series mostly up to about 58 µM). In short, it runs like this: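 Screening of agonists relied on calcium signalling in HEK293 cells expressing human TRHR: dye loading 2 h at 37 °C preceded compound addition and a 3-min fluorescence time course.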

Assay [15] concerns the target Estrogen receptor beta (Homo sapiens) (UniProt Q92731). The assay can be described thus: qHTS assay to identify small molecule antagonists of the estrogen receptor beta (ER-beta) signaling pathway (AID 1259378; active = well fitted inhibition curve with a large enough effect in the signal ratio in the repeat runs, not every such curve was filed as active; the % refers to the signal ratio). In short, it runs like this: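 ER-beta-UAS-bla HEK293T cells in 2% charcoal-stripped FBS medium treated with compound plus 1nM final 17-beta-estradiol for 16 hr at 37C. Beta-lactamase reporter read by FRET substrate fluorescence after 2 hours at room temperature.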

Assay [16] deals with Estrogen receptor (Homo sapiens) (UniProt P03372). As to the kind of experiment: qHTS assay to identify small molecule agonists of the estrogen receptor alpha (ER-alpha) signaling pathway in the presence of an antagonist (AID 1259383; calls by dose curve; also: top concentration of the series differs between compounds; nearly all actives have a fitted effect of over 15% in size). The essentials:
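VM7Luc4E2 cells express endogenous full-length ER-alpha with an ERE-luciferase reporter and were hormone-deprived for 5 days. Compounds at 15 concentrations were added with 10.0nM ICI-182,780 for 22hr at 37C. Luminescence was read with ONE-Glo.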

Assay [17] deals with Thyrotropin receptor (Homo sapiens) (UniProt P16473). The assay can be described thus: qHTS assay to identify small molecule antagonists of the thyroid stimulating hormone receptor (TSHR) signaling pathway (AID 1259385; calls by dose curve; also: nearly all actives have a fitted effect of over 20% in size). The essentials:
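TSHR-HEK293 cells (800/well) plated 18 h, then compounds with Ro20-1724 and TSH at 1.5 ng/mL final, 30 min at room temperature. cAMP quantified by HTRF (cAMP-d2/anti-cAMP-cryptate, 1 h); 15 concentrations in triplicate.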

A short description of assay [18]: qHTS assay to identify small molecule agonists of the progesterone receptor (PR) signaling pathway - cell viability counter screen (AID 1346799; calls by dose curve; also: nearly all actives have a fitted effect of over 45% in size). The essentials: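 Here, 3,000 PR-UAS-bla HEK293T cells per well were treated with compounds for 16 hr after a 6 hr preincubation at 37C and 5% CO2; cell viability is the CellTiter-Glo luminescence signal.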
In assay [19] the target is Progesterone receptor (Homo sapiens) (UniProt P06401). The assay can be described thus: qHTS assay to identify small molecule antagonists of the progesterone receptor (PR) signaling pathway (AID 1346795; active = well fitted inhibition curve with a large enough effect in the signal ratio in the repeat runs, not every such curve was filed as active; the % refers to the signal ratio; also: potency is read from the fitted curve at half-maximal effect). In short, it runs like this:
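In HEK293T cells bearing the PR-UAS-bla reporter, compound effects on promegestone-driven (1 nM) beta-lactamase expression are assessed after 16 hr using a fluorescent FRET substrate incubated 2 hr at room temperature.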

Assay [20] addresses Androgen receptor (Homo sapiens) (UniProt P10275). The assay can be described thus: qHTS assay to identify small molecule agonists of the androgen receptor (AR) signaling pathway in the presence of an antagonist (AID 1259381; calls by dose curve; also: nearly all actives have a fitted effect of over 15% in size). In short, it runs like this: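 MDA-kb2 cells carrying MMTV-luciferase (AR/GR responsive), 3,000 cells/well, co-treated with 3.0 uM nilutamide final. Compounds at 15 concentrations, 16 hr at 37C without CO2. Luciferase luminescence read after 30 min with ONE-Glo.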
% is scaled to controls: 0 for no effect and ±100 for the full control effect.

Thyrotropin receptor (Homo sapiens), sequence (P16473 whole entry, looked up): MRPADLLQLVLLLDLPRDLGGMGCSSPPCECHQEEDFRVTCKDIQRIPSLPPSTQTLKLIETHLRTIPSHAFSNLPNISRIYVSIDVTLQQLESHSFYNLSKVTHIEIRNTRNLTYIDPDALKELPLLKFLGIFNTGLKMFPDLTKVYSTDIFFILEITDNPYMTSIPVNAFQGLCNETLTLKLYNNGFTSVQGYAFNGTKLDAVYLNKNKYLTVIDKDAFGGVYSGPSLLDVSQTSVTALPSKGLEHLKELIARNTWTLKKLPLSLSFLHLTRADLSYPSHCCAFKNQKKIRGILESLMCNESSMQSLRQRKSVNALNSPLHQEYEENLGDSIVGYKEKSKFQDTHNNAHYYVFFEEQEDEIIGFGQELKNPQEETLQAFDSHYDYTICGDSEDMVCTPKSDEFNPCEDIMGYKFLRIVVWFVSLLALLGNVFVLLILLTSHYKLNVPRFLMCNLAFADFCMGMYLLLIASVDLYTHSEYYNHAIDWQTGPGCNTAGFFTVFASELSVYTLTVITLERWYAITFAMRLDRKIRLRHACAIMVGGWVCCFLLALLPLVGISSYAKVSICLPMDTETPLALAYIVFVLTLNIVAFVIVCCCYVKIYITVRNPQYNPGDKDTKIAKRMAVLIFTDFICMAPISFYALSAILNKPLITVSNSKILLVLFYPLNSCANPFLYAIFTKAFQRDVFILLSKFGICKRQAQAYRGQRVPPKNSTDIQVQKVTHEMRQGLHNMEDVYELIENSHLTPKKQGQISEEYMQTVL
Estrogen receptor (Homo sapiens), sequence (P03372 whole entry, looked up): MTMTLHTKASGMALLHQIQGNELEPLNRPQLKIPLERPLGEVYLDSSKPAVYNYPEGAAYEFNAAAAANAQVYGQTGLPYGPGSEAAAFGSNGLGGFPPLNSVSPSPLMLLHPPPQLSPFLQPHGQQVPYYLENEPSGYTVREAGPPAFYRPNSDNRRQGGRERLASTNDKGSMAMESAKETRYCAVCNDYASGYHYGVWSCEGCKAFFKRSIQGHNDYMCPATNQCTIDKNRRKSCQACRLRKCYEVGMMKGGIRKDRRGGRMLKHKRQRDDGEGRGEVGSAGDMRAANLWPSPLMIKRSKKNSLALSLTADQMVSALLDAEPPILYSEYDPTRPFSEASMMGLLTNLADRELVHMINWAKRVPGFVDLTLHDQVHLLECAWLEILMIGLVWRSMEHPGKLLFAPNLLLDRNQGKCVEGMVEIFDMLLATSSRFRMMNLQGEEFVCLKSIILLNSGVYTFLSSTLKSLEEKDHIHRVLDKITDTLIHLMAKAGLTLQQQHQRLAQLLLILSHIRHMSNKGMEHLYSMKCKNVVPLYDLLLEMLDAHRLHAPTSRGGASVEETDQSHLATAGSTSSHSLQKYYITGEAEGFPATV
Thyrotropin-releasing hormone receptor (Homo sapiens), sequence (P34981 whole entry, looked up): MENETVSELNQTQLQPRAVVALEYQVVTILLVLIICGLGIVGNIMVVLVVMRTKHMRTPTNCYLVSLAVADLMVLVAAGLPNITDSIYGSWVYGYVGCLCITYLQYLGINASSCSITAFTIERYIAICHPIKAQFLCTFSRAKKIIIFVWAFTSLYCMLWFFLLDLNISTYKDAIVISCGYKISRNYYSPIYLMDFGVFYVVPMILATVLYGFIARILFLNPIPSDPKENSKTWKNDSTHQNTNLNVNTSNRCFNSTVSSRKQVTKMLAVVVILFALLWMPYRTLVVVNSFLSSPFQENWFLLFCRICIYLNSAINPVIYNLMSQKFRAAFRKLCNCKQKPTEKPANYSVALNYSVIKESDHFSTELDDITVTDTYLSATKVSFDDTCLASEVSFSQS
Estrogen receptor beta (Homo sapiens), sequence (Q92731 whole entry, looked up): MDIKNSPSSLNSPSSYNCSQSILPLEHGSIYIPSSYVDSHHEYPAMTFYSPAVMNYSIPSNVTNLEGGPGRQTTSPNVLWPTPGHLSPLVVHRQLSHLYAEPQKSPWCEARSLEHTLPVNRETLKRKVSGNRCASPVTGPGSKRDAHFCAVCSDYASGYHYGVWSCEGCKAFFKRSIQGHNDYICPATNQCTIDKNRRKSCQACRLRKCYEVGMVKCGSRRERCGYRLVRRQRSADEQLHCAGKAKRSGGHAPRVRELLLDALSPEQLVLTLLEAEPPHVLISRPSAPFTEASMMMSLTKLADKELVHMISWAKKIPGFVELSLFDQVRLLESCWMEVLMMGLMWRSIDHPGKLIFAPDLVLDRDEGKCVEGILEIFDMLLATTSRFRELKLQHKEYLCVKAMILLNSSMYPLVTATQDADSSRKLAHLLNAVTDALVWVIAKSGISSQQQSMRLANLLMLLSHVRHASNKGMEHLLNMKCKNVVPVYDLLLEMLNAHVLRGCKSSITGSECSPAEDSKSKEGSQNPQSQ
Progesterone receptor (Homo sapiens), sequence (P06401 whole entry, looked up): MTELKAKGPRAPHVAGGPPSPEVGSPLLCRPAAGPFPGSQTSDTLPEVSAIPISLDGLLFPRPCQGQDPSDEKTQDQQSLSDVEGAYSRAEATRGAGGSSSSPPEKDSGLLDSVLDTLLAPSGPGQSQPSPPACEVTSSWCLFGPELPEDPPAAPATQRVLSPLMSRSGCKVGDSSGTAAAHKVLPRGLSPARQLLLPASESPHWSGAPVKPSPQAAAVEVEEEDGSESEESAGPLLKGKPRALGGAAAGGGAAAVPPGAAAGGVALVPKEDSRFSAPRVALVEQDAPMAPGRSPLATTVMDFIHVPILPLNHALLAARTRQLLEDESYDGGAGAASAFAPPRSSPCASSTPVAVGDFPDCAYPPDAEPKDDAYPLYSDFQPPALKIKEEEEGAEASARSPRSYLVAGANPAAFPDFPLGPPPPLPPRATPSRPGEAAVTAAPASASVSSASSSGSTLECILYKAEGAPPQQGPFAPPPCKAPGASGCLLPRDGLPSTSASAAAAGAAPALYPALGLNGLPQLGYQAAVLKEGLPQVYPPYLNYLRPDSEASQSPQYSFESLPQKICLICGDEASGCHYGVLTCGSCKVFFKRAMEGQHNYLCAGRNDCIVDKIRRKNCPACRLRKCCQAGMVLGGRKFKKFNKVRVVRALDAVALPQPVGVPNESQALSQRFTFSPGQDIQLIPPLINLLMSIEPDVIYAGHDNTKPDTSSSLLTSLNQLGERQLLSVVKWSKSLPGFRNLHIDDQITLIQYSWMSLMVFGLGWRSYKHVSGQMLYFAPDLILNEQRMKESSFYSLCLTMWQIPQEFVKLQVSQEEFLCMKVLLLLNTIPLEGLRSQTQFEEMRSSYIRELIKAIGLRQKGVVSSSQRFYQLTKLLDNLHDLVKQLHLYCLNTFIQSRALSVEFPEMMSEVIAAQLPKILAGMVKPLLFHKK
Androgen receptor (Homo sapiens), sequence (P10275 whole entry, looked up): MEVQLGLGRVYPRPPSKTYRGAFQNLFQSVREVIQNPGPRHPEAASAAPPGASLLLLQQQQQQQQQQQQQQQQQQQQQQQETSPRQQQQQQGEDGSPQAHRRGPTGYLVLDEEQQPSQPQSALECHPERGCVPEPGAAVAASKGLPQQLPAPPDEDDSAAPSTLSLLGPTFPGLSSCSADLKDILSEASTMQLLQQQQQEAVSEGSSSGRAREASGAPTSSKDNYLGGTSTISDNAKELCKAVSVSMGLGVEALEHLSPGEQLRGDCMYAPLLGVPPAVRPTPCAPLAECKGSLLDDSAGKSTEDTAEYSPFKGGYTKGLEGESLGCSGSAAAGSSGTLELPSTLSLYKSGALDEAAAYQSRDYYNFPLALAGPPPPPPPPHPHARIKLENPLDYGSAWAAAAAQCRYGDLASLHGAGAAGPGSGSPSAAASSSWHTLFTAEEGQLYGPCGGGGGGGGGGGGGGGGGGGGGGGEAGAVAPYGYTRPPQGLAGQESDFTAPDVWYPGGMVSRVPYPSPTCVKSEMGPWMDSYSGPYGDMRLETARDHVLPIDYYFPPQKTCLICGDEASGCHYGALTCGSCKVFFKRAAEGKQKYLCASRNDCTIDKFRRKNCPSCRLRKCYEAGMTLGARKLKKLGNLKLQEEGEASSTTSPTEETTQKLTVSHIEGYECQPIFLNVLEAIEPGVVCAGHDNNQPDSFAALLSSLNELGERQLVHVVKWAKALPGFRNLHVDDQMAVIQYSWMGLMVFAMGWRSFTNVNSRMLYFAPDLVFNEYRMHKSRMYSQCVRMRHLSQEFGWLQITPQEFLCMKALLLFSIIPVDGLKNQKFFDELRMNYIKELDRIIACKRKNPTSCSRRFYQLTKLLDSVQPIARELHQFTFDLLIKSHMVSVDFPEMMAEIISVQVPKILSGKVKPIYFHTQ

As for `CCCNCC(O)COc1ccccc1C(=O)CCc1ccccc1` (stereo unspecified), the Potency in assay [1] is 4.73 µM (active); in assay [4] it was 26.6 µM (active); in assay [5] it was 23.7 µM (active). The Potency result in assay [2], in [3], in assay [6], in assay [7], in [8] and in assay [9] was “inactive” throughout. Also, the Potency result in assay [10], in [12] and in [14] was “inactive” in each case. The compound was classed as inactive in [11] and in assay [13].
On to `Brc1c2ccccc2c(Br)c2ccccc12`, for which the activity change, negative = inhibition in assay [1] was 2.55% [at 8.39 µM]; in assay [17], -6.18% [at 8.39 µM]. For the same compound, the activity, negative = inhibition in [15] was 14.5% [at 8.39 µM]; in [13], -1.3% [at 4.65 µM]. In addition, the activity change, negative = cytotoxicity is 0.897% [at 8.39 µM] in assay [3]; 1.65% [at 8.39 µM] in [4]; 7.62% [at 8.39 µM] in [5]; 2.81% [at 8.39 µM] in [7]; 18.6% [at 8.39 µM] in assay [18]; -9.36% [at 6.97 µM] in assay [11]. In addition, the activation in assay [16] was -0.192% [at 8.39 µM]; in assay [8], 5.54% [at 8.39 µM]. Further, in [6], the cAMP activity change is 1.89% [at 8.39 µM, stronger effect = higher value]. Further, the viability change, negative = cytotoxic in assay [10] was 16.5% [at 6.97 µM].
Consider `O=C(CS)Nc1ccccc1`, for which the Potency entry in assay [1], in assay [2], in assay [3], in [4], in [5] and in [16] was “inactive” each time. Moreover, the Potency result in assay [6], in assay [17], in [7], in assay [8], in [19] and in assay [9] was “inactive” throughout. The Potency result in assay [18], in assay [10], in [12] and in [14] was “inactive” in each case. In addition, the outcome in assay [11] and in assay [13] was inactive.
Take `CC(C)CC(=O)C1C(=O)c2ccccc2C1=O`: the Potency in assay [1] was 61.1 µM (active). The Potency entry in assay [2], in assay [3], in assay [20], in assay [5], in assay [16] and in assay [6] was “inactive” throughout. Besides, the Potency result in assay [8], in assay [19], in assay [10], in assay [12] and in assay [14] was “inactive” each time. In addition, the call in assay [11] and in [13] was inactive.
On to `COc1cc(Cl)ccc1Oc1ccc(Cl)cc1Cl`, for which the Potency result in assay [1], in [2], in [3], in assay [4], in [5] and in [16] was “inactive” throughout. Also, the Potency result in [6], in assay [7], in [9], in assay [18], in assay [10] and in assay [14] was “inactive” throughout. Further, the Potency in assay [19] was 8.39 µM (active). Further, the result in [11] and in assay [13] was inactive.
With `CC(=O)c1ccc2c(c1)N(CCCN(C)C)c1ccccc1S2`, the Potency result in assay [1], in assay [2], in [3], in assay [16], in [6] and in assay [17] was “inactive” in each case. The Potency result in [7], in [8], in [18], in assay [10], in assay [12] and in assay [14] was “inactive” throughout. The compound was classed as inactive in [11] and in assay [13].
Regarding `CC(C)(O)c1ccc(CNC(=O)c2cccnc2Oc2ccc(F)cc2)cc1`, the Potency in assay [1] is 0.273 µM (active). The Potency result in [2], in [3], in [4], in [6], in assay [17] and in assay [7] was “inactive” in each case. Moreover, the Potency result in [8], in [19] and in assay [12] was “inactive” throughout. Moreover, in [11], the outcome was inactive.
For the compound `C=CCOC(=O)CCC1CCCCC1`, the Potency result in assay [1], in assay [2], in assay [3], in [4], in [5] and in assay [6] was “inactive” in each case. The Potency result in [17], in assay [7], in assay [8], in assay [9], in [18] and in assay [10] was “inactive” in each case. Moreover, the Potency result in assay [12] and in assay [14] was “inactive” each time. The compound was classed as inactive in assay [11] and in [13].
